Measurements from PubChem BioAssay.
Calls of active or inactive are those of the source.

Assays:
[1] = E. coli DRC41 culture turbidity changes, primary screen, E. coli filamentation inducer project, strain DRC41, OD650, 48 h (AID 1152);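 further: E. coli MC1000 strain DRC41 lacking acrAB efflux pump and sulA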; conditions: E. coli DRC41 (acrAB sulA), higher = more signal, called active from +8 up or from −8 down
[2] = small-molecule binders of probe aLefty1, primary screen, biochemical, small-molecule microarray, 635/667 nm fluorescence (AID 1153); conditions: higher = more signal;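 further: score merges spot fluorescence with signal-to-noise ratio from the scanned slide images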
[3] = PSAC antagonists in infected red cells, primary screen, cell-based, P. falciparum Indochina, OD700, 1 h (AID 1154); conditions: P. falciparum Indochina infected RBC osmotic lysis, higher = more signal, called active from +8 up or from −8 down
[4] = PSAC antagonists in infected red cells, primary screen, cell-based, P. falciparum Indochina, OD700, 2 h (AID 1155);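 further: lysis reports solute entry through the parasite surface anion channel PSAC; channel blockers reduce lysis of infected cells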; conditions: P. falciparum Indochina infected erythrocytes, osmotic lysis OD700; higher = more signal, called active from +8 up or from −8 down
[5] = osmotic lysis modulators in infected erythrocytes, primary screen, PSAC antagonist project, cell-based, P. falciparum Indochina, OD700, 3 h (AID 1156); conditions: higher = more signal, called active from +8 up or from −8 down
[6] = PSAC antagonists in infected red cells, primary screen, cell-based, P. falciparum Indochina, OD700, 18 h (AID 1157); conditions: P. falciparum Indochina infected erythrocytes, osmotic lysis OD700, 18 h; higher = more signal, called active from +8 up or from −8 down
[7] = modulators of S6 phosphorylation in cells, primary screen, cell-based, A549, cytoblot, luminescence, serum-stimulated (AID 1158); conditions: A549 phospho-S6 cytoblot, 5 h, higher = more signal;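 further: serum-stimulated A549 lung adenocarcinoma cells; signal is phosphorylated S6 detected by cytoblot immunostaining with HRP secondary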
[8] = biological target: NADPH oxidase 2 (Homo sapiens) (UniProt P04839); experiment: NOX2-dependent H2O2 signal modulators, primary screen, NOX inhibitor project, cell-based, HEK293-NOX2, PMA-stimulated, Amplex Red fluorescence (AID 1159); conditions: 45 min, higher = more signal, called active from +8 up or from −8 down; further: test concentration not given here
[9] = biological target: NADPH oxidase 4 (Homo sapiens) (UniProt Q9NPH5); experiment: NOX4-dependent H2O2 signal modulators, primary screen, NOX inhibitor project, cell-based, HEK293-NOX4, tetracycline-induced, Amplex Red fluorescence (AID 1160); conditions: 45 min, higher = more signal, called active from +8 up or from −8 down
[10] = biological target: NADPH oxidase 5 (Homo sapiens) (UniProt Q96PH1); experiment: NOX5-dependent H2O2 signal modulators, primary screen, NOX inhibitor project, cell-based, HEK293-NOX5, Amplex Red fluorescence (AID 1161); conditions: HEK293-NOX5, ionomycin, 45 min, higher = more signal
[11] = A549 cell viability effects, profiling panel, calcein-AM fluorescence, 48 h, basal (AID 1162); conditions: higher = more signal; further: test concentration not given here
[12] = adipocyte viability effects, profiling panel, cell-based, 3T3-L1 adipocytes, calcein-AM fluorescence, 48 h, basal (AID 1163); conditions: 3T3-L1 adipocytes viability, higher = more signal; further: test concentration not given here
[13] = HepG2 cell viability effects, profiling panel, calcein-AM fluorescence, 48 h, basal (AID 1164); conditions: higher = more signal; further: test concentration not given here
[14] = MM1S cell viability effects, profiling panel, calcein-AM fluorescence, 48 h, basal (AID 1165); conditions: higher = more signal;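 further: viability of MM1S multiple myeloma cells under basal unstimulated conditions; test concentration not given here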
[15] = basal RPMI8226 viability, no added stimulus, profiling panel, cell-based, calcein-AM fluorescence, 48 h, PK04 Diversity Set (AID 1166); conditions: RPMI8226 myeloma viability, higher = more signal;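 further: cells grown under basal conditions without added stimulus; test concentration not given here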
[16] = basal HepG2 mitochondrial membrane potential changes, profiling panel, cell-based, JC-1 fluorescence, 24 h, 100 nL compound (AID 1167); conditions: higher = more signal; further: test concentration not given here
[17] = basal 3T3-L1 adipocyte mitochondrial potential changes, profiling panel, cell-based, JC-1 fluorescence, 3T3-L1 adipocytes, 24 h, 100 nL compound (AID 1168); conditions: JC-1 mitochondrial fluorescence, higher = more signal, called active from +8 up or from −8 down; further: test concentration not given here
[18] = basal RPMI8226 mitochondrial membrane potential changes, profiling panel, cell-based, JC-1 fluorescence, 24 h, 100 nL compound (AID 1169); conditions: RPMI8226 myeloma, JC-1 mitochondrial potential fluorescence, higher = more signal; further: test concentration not given here
[19] = basal MM1S mitochondrial membrane potential changes, profiling panel, cell-based, JC-1 fluorescence, 24 h, 100 nL compound (AID 1170); conditions: higher = more signal; further: test concentration not given here
[20] = A549 lung cancer cell viability effects, profiling panel, resazurin fluorescence, 24 h, PK04 Diversity Set (AID 1171); conditions: higher = more signal, called active from +8 up or from −8 down; further: test concentration not given here

Chain of NADPH oxidase 5 (Homo sapiens) (Q96PH1 whole entry, looked up): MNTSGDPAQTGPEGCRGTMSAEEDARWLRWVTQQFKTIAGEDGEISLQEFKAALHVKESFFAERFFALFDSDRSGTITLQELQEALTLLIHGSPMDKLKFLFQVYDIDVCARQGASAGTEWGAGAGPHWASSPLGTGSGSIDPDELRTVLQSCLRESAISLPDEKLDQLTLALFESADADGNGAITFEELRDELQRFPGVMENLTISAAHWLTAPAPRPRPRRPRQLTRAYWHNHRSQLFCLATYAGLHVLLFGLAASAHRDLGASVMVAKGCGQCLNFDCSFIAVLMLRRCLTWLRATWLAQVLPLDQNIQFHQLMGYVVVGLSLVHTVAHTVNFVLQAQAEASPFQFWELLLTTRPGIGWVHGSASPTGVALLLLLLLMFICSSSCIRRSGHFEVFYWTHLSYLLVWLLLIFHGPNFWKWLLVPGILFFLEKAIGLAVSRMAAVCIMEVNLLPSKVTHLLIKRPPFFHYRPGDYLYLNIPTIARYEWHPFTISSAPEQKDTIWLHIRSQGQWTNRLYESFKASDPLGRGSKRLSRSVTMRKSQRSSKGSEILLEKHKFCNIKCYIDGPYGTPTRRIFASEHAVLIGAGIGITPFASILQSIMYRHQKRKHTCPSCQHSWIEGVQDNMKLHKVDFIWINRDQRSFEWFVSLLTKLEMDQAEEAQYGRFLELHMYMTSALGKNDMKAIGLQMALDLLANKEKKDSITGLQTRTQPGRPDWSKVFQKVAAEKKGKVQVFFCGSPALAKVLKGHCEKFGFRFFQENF
Chain of NADPH oxidase 2 (Homo sapiens) (P04839 whole entry, looked up): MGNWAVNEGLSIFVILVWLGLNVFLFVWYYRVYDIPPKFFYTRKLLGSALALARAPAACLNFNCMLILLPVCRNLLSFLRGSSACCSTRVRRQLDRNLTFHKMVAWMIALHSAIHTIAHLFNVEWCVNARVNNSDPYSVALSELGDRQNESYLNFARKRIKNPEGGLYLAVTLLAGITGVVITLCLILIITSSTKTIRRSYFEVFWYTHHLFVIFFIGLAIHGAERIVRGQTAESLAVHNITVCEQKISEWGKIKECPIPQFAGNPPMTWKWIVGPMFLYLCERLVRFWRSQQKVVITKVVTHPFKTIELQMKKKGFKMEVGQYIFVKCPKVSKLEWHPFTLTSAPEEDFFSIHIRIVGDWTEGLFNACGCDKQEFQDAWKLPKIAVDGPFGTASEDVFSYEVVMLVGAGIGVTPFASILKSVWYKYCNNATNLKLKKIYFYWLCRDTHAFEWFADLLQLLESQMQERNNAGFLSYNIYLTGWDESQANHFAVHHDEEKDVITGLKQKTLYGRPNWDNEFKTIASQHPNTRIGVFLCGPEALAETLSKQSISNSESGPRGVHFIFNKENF
Chain of NADPH oxidase 4 (Homo sapiens) (Q9NPH5 whole entry, looked up): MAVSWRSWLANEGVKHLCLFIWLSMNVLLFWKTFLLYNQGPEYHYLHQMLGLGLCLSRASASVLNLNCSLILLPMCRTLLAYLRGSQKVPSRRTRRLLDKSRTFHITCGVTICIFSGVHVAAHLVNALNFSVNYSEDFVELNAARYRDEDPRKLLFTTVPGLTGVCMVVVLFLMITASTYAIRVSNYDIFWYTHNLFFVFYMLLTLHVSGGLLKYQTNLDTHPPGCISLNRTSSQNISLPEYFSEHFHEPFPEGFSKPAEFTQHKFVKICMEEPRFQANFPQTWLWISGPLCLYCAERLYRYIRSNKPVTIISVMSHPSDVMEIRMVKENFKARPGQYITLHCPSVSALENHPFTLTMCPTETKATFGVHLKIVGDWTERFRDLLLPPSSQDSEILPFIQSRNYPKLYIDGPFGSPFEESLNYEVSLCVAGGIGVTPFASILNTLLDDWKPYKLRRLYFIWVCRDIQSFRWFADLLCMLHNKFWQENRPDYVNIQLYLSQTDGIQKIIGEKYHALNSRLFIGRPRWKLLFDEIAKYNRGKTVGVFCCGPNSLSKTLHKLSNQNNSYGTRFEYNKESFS

Row | SMILES | z-score [1] | composite z-score [2] | z-score [3] | z-score [4] | z-score [5] | z-score [6] | z-score [7] | z-score [8] | z-score [9] | z-score [10] | z-score [11] | z-score [12] | z-score [13] | z-score [14] | z-score [15] | z-score [16] | z-score [17] | z-score [18] | z-score [19] | z-score [20]
1 | C=CCC(OC(C)=O)[C@@H]1[C@@H](N(Cc2ccc(-c3ccccc3)cc2)C(=O)c2cccc3ccccc23)c2cc(OCCCO)ccc2N1C(=O)c1ccc2ccccc2c1 (stereo not given in full) | -0.887 (inactive) | -0.0447 | 0.441 (inactive) | -0.35 (inactive) | -0.0836 (inactive) | -0.0577 (inactive) | -0.146 | -0.634 (inactive) | -0.572 (inactive) | -4.29 | 0.197 | -0.114 | 0.833 | -0.679 | -0.202 | 1.91 | -1.3 (inactive) | -0.53 | 0.0357 | -0.725 (inactive)
2 | C=C(CCCC)C(=O)CC[C@H](OC(C)=O)c1ccccc1OCCO | 0.0371 (inactive) | 0.149 | 5.66 (inactive) | -0.686 (inactive) | 2.15 (inactive) | -1.83 (inactive) | 1.68 | -1.56 (inactive) | -0.397 (inactive) | -2.19 | -0.655 | 1.66 | -0.713 | -3.29 | -2.91 | 0.103 | 0.98 (inactive) | -0.706 | 0.346 | -1.24 (inactive)
3 | CO[C@H]1O[C@H](CO)[C@@H](OC(=O)Nc2ccccc2)[C@@H]2OC(=O)[C@H](Cc3ccccc3)C/C=C/C[C@@H](Cc3ccccc3)C(=O)O[C@@H]12 | 0.863 (inactive) | 0.302 | 10.1 (active) | 0.342 (inactive) | -1.91 (inactive) | -0.681 (inactive) | 1.31 | -3.35 (inactive) | -0.599 (inactive) | -1.57 | -0.152 | 0.385 | 0.358 | -1.22 | -2.46 | -0.928 | 0.799 (inactive) | -0.865 | -1.45 | -2.94 (inactive)
4 | CC(=O)NCCCC[C@@H]1NC(=O)[C@@H]2C[C@H](C(=O)NCCCCCC[N+](C)(C)C)[C@H](c3ccc(O)cc3)N2C1=O | -0.303 (inactive) | 0.102 | 1.5 (inactive) | 0.0681 (inactive) | -3.5 (inactive) | 0.0574 (inactive) | -0.879 | 0.881 (inactive) | 0.983 (inactive) | 0.139 | 0.131 | -0.348 | -0.611 | 0.258 | -0.539 | -1.33 | 0.164 (inactive) | 0.169 | -0.5 | -0.557 (inactive)
